Source: PubChem BioAssay
KCNQ2 block = rat KCNQ2 potassium channel inhibitors, primary screen, cell-based, CHO-K1, FluxOR thallium flux, B-score. Potassium voltage-gated channel subfamily KQT member 2 (Rattus norvegicus), O88943. 20 min; stronger effect = lower value. B-score at 10 µM. 310,000 tested, 1.1% active. AID 2156, 2009;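 active means fluorescence ratio B-score at most minus 3 library SDs, with starting brightness B-score within 2 library SDs, cut at about -5.5 in these data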
Target sequence (O88943 whole entry, looked up): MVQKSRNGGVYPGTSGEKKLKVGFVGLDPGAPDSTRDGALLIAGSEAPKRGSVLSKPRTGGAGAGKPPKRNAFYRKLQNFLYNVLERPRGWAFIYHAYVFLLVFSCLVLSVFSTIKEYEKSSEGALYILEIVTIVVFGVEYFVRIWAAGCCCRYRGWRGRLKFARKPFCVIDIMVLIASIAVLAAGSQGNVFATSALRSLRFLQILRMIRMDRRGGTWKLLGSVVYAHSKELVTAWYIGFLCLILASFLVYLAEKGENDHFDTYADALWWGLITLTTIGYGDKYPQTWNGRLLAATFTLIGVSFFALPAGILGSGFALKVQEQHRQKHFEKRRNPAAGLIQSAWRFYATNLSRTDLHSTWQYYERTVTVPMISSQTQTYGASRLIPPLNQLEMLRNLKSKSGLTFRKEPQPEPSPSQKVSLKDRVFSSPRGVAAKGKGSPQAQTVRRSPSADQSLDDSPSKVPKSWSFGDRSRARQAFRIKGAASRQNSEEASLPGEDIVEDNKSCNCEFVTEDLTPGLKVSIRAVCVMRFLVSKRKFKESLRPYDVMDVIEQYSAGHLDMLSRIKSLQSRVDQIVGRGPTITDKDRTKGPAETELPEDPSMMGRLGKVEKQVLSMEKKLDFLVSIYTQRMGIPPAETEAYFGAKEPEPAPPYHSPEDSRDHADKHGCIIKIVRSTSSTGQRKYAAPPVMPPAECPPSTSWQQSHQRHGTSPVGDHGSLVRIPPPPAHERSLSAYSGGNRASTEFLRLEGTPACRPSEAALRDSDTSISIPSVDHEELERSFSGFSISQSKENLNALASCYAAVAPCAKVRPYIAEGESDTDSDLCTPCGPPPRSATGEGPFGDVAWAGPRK
KCNQ2 pot = potentiators of rat KCNQ2 potassium channel; Potassium voltage-gated channel subfamily KQT member 2 (Rattus norvegicus), O88943; CHO-K1 KCNQ2, FluxOR thallium flux fluorescence; stronger effect = higher value; B-score at 10 µM; 310,000 tested, 0.54% active; AID 2239, 2010;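 active means fluorescence ratio B-score at least 3 SD of library B-scores, with initial fluorescence B-score within 3 of them, cut at about 5.3 in these data; same plate scores as AID 2156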;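 further: B-score of peak minus minimum over baseline fluorescence ratio after K+ and Tl+ stimulus; positive B-score means potentiation of KCNQ2 with more thallium influx and brighter signal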
Numbers without * were called inactive; i = inactive; x = no result given. An excerpt weighted towards active compounds, which were near 1.6% of everything screened.

SMILES	KCNQ2 block	KCNQ2 pot
CN(C(=O)c1ccccc1[N+](=O)[O-])c1ccccc1C(=O)NCc1ccccc1	i	0.61
CCCOC(=O)C1=C(C)NC(=O)NC1c1cc2c(cc1Br)OCO2 (centres undefined)	i	x
CC(C)c1nc2c(s1)CCc1onc(-c3cccc([N+](=O)[O-])c3)c1-2	i	x
Cn1c(CN2CCN(c3ccc(Cl)cc3)CC2)nc2ccccc21	i	0.08
CCC1(c2ccccc2)NC(=O)N(CC(=O)Nc2cc(S(=O)(=O)N3CCCCC3)ccc2OC(C)C)C1=O (centres undefined)	i	x
Cc1ccc(Cl)cc1S(=O)(=O)N1CCC(C(=O)NC2CCN(Cc3ccccc3)CC2)CC1	i	x
Cc1ncc(N=Nc2ccc(F)cc2)c(-c2ccc(Cl)cc2)n1	i	0.06
Cc1cc(Br)c(NC(=O)CN(C)CCOc2ccccc2)c(Br)c1	i	x
O=C1C(Oc2ccccc2)C(c2cccs2)N1Cc1ccc2c(c1)OCO2 (centres undefined)	i	0.4
N/C(=N\OC(=O)c1cccc2ccccc12)c1ccncc1	i	x
O=C(NCc1ccccc1Cl)C1(S(=O)(=O)c2ccc(Cl)cc2)CC1	-5.7*	-5.7
Cc1ccc(SCc2c(-c3ccccc3)nn(C)c2Cl)cc1	i	x
N#Cc1ccc(CSCC(=O)NN=C2CCCC2)cc1	i	x
CCOC(=O)C1=C(COC(=O)COc2ccc(C#N)cc2)NC(=O)NC1C (centres undefined)	i	1.1
CCOc1ccc(Nc2nc(N)nc(CCl)n2)cc1	i	0.03
COc1cc(CN2CCCC(C(=O)N3CCc4ccccc4C3)C2)cc(OC)c1OC (centres undefined)	i	x
C=CCCCCCCCCC(=O)NNC1CC(=O)N(c2ccccc2)C1=O (centres undefined)	i	x
CC(C)CCNC(=O)C1CCN(S(=O)(=O)c2ccc(-n3cnnn3)cc2)CC1	i	x
COc1ccc(-c2cc3nc(C)cc(N4CC(C)CC(C)C4)n3n2)cc1 (centres undefined)	-6*	-6
CN1CCN(C(=O)CSc2nnc(COc3ccc(Cl)cc3)o2)CC1	i	0.34
CCOC(=O)c1ccc(S(=O)(=O)N2CCN(CC(=O)NC(=O)NC3CCCCC3)CC2)cc1	-5.6*	-5.6
Cc1ccc(SCCNC(=S)Nc2ccc(C)cc2C)cc1	i	7*
Cc1cc2nnc(SCC(=O)NCc3ccco3)n2c2ccccc12	i	8.7*
CCOc1nsc(OCC)n1	i	0.07
CN(Cc1ccccc1)C(=O)c1cc2ccccc2o1	i	x
SMILES	KCNQ2 block	KCNQ2 pot
O=S(=O)(c1ccc(Cl)cc1)N1CCN(S(=O)(=O)N2CCCCCC2)CC1	i	x
O=C(CCCc1nc(-c2ccc(Cl)cc2)no1)NC1CCCCC1	i	x
Cc1c(CCOC(=O)C2C3CC4CC(C3)CC2C4)sc[n+]1CC(=O)c1ccc(Br)cc1 (centres undefined)	-7.2*	-7.2
O=C(NC1CCCC1)c1cc(-c2ccc(Cl)cc2)on1	i	x
O=C1NN(c2ccccc2)C(=O)/C1=C/c1coc2ccccc2c1=O	i	x
Cn1c(=O)c(/C=C/c2ccccc2)nc2ccccc21	i	x
CC1=C(C(=O)Nc2ccccc2F)C(c2ccsc2)C2=C(CC(c3ccccc3)CC2=O)N1 (centres undefined)	-6.1*	-6.1
O=C(COc1ccccc1)NCCSCc1ccc(Cl)cc1	-6.6*	-6.6
O=C(NCc1ccccc1)C(=O)Nc1nc(C23CC4CC(CC(C4)C2)C3)cs1	i	5.5*
COc1cc(NC(=O)CN2CCN(c3ccccn3)CC2)cc(OC)c1OC	i	x
Cc1cccc(-c2cc(C(=O)Nc3ccc4c(c3)OCCO4)c3ccccc3n2)c1	i	x
Fc1ccccc1-c1nc(-c2ccc(Cl)cc2)no1	i	x
Cc1ccc(CSc2nc3ccsc3c(=O)n2Cc2ccccn2)cc1	-6.2*	-6.2
Cc1cccc(C)c1NC(=O)CN(C1CCCCC1)S(C)(=O)=O	i	0.21
Cc1ccc(C(=O)NCCN2C3=NC[C@H](Cc4ccc(O)cc4)N3C[C@H]2Cc2ccc(O)cc2)cc1Br	i	0.05
O=C(Nc1ncccc1O)c1ccc2c(c1)OCCO2	i	x
O=C(Nc1ccc2ccccc2c1)C(c1ccccc1)C1CCCC1 (centres undefined)	-5.7*	-5.7
C[C@@H](NCCc1ccc(O)cc1)[C@@H](O)c1ccc(O)cc1	i	0.08
COc1cc(-c2nc3ccc(C)cn3c2NCc2ccccc2)ccc1SC1CCCCC1	i	x
Cc1cccc(COCC(Cc2ccccc2)N2CCN(C(=O)c3cccc(C)c3)CCC2=O)c1 (centres undefined)	-5.8*	-5.8
CCC(c1nnnn1C(C)(C)C)N(Cc1cccs1)Cc1cc2cc(C)c(C)cc2n2nnnc12 (centres undefined)	-5.9*	-5.9
CCOc1ccc(S(=O)(=O)N2CCN(c3ccc(C)cc3C)CC2)cc1	-7*	-7
Cc1ccc(N/C=C2\C(=O)C3(C)CCC2C3(C)C)cc1C (centres undefined)	-6.5*	-6.5
COc1ccccc1NC(=S)NCCc1ccc(Cl)cc1	-6.2*	-6.2
Cc1sc2nc(C(C)C)nc(SCC(=O)N3CCN(C(=O)c4ccco4)CC3)c2c1C	i	13*
SMILES	KCNQ2 block	KCNQ2 pot
CCc1ccccc1NC(=O)c1cc([N+](=O)[O-])ccc1N1CCOCC1	i	1.3
CC(=O)c1ccc(NC(=O)CSc2nc(C3CC3)nc3ccccc23)cc1	i	1.1
O=C(c1noc2c1CSc1ccccc1-2)N1CCN(c2ccc(Cl)cc2)CC1	-7*	-7
Cc1cnn(C(=O)c2cc(-c3ccccn3)nc3ccc(Cl)cc23)c1	i	x
CCc1cc(S(=O)(=O)N2CCN(C(=O)c3ccco3)CC2)ccc1OC	i	0.62
Cc1ccccc1C(=O)NC1CCN(CC(=O)Nc2ccc(Br)cc2)CC1	i	0.31
CCOC(=O)C1CCCN(C(=O)Cn2nc(C)n3c(cc4c(OC)cccc43)c2=O)C1 (centres undefined)	i	0.99
Cc1ccc(NC(=S)/C(=C(\[O-])c2ccc(Cl)s2)[n+]2cccc(CO)c2)cc1C	-7.8*	-7.8
COc1ccc(/C=C2\SC(=O)NC2=S)cc1OC	i	5.9*
O=C1CCN(CCc2ccccc2)CCN1[C@H](CSc1ccccc1)c1ccccc1	i	x
Cc1cccc(NC(=O)N2CCCC(CNC(=O)c3ccccc3Cl)C2)c1C (centres undefined)	-8.2*	-8.2
COc1ccc(S(=O)(=O)N2CCCOC2CNC(=O)C(=O)NCCCN2CCOCC2)cc1 (centres undefined)	i	x
CC1CCN(C(=O)COc2ncnc3ccccc23)CC1	i	0.45
Cn1cccc1/C=N/NC(=O)c1sc2ccccc2c1Cl	i	x
COc1cccc(CC(=O)Nc2ccccc2C(=O)N2CCOCC2)c1	i	0.29
COc1ccc(C2C(C#N)=C(N)N(c3sc4c(c3C#N)CCCC4)C3=C2C(=O)CC(C)(C)C3)cc1 (centres undefined)	i	x
CC1=NN(C(=O)c2ccc(Cn3nc(C)c([N+](=O)[O-])c3C)cc2)C(O)(C(F)(F)F)C1 (centres undefined)	i	2.4
CCNC(=O)c1ccc(C23CC4CC(CC(C4)C2)C3)o1	i	0.01
O=C(NCCC1=CCCCC1)C1CCN(C(=O)c2ccc(Br)cc2)CC1	i	x
COCCCN1C(=O)/C(=C/c2ccc(CNS(=O)(=O)c3ccccc3)o2)C(C(=O)OC)=C1C	i	x
O=C(NCC1CCCO1)c1cccc(Oc2ccc([N+](=O)[O-])cc2)c1 (centres undefined)	i	x
